Bead autofluor: compound fluorescence in toxin protease inhibitor counterscreen; compound autofluorescence counterscreen, microsphere flow cytometry; hits give high values; fluorescence intensity (concentration not given with the values); hit rate 3.1% among 360,000; AID 624483; in the data active = fluorescence intensity above about 16000; inconclusive = no clear call, values can overlap the other calls
BoNT A protease: BoNT/A light chain protease inhibitors, primary screen, biochemical, flow cytometry, MLPCN library. Botulinum neurotoxin type A light chain protease (Clostridium botulinum A str. ATCC 3502). inhibition, % at 10 µM. multiplex microsphere protease substrate cleavage. hit rate 0.17% among 360,000; also: plate controls were buffer without enzyme for full effect and enzyme alone for no effect
GDH-TPI counter: GDH-TPI coupling enzyme inhibitors, primary screen, artefact control for M. tuberculosis FBA inhibitor project, biochemical, absorbance, full deck; GDH-TPI coupled enzyme counterscreen, NADH absorbance; inhibition, % at 4.8 µM; hit rate 1.2% among 360,000; AID 588335, 2011; in the data active = inhibition above about 30%;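 also: 0% = DMSO wells and 100% = wells lacking the enzyme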
Mtb FBA inh: Mtb FBA enzyme inhibitors, primary screen, biochemical, fluorescence, strain H37Rv; inhibition, % at 1 µM; purified M. tuberculosis FBA, fluorescence read-out; Fructose-bisphosphate aldolase (Mycobacterium tuberculosis (strain ATCC 25618 / H37Rv)), …; hit rate 2.3% among 360,000; in the data active = inhibition above about 27%;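 also: 0% = vehicle and 100% = reference inhibitor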
BoNT-F LC inh: BoNT/F light chain protease inhibitors, primary screen, biochemical, flow cytometry, MLPCN library | Botulinum neurotoxin type F light chain protease (Clostridium botulinum) | Multiplex microsphere protease cleavage assay | inhibition, % at 10 µM | hit rate 0.22% among 360,000; in the data active = inhibition above about 35%, passing the limit was not always enough; inconclusive = no clear call, values can overlap the other calls; also: plate controls were buffer without enzyme for full effect and enzyme alone for no effect
Anthrax LF prot: Bacillus anthracis LF protease inhibitors, primary screen, biochemical, multiplex microsphere, MLPCN library | hit rate 0.12% among 360,000 | inhibition, % at 10 µM | Lethal factor (Bacillus anthracis), P15917 | multiplex microsphere protease cleavage assay | AID 588501, 2011; also: plate controls were buffer without enzyme for full effect and enzyme alone for no effect
Target sequence (P15917 whole entry, looked up): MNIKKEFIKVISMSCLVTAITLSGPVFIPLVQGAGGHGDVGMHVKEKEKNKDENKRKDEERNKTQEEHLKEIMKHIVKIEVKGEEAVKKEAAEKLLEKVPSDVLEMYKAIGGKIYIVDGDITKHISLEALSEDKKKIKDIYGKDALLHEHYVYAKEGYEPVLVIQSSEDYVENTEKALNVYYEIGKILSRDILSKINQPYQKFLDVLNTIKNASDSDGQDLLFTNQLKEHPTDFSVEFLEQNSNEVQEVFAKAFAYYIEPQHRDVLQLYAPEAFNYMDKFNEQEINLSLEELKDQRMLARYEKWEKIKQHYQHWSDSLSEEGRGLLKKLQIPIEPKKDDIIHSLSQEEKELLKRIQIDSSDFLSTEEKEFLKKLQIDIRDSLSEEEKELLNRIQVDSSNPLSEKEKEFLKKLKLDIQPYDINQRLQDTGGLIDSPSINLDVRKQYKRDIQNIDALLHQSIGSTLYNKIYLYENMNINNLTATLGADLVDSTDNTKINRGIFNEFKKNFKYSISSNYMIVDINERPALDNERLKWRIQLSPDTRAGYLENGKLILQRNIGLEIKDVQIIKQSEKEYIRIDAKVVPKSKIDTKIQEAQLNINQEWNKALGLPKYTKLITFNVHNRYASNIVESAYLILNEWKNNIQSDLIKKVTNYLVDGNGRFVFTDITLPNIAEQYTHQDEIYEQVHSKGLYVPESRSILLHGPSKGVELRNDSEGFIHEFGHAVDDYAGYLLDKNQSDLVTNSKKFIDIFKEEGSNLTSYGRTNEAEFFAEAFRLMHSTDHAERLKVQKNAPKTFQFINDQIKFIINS
Starred values were filed as active, the others as inactive; ? = inconclusive; · = no result given; + = active, no number. In the library only some 6.6% were active in any assay of this set; here they are far more common. Rule as the data show it, unless noted: active = inhibition above about 30%; inconclusive = no clear call, values can overlap the other calls; inactive = below that.

SMILES	Bead autofluor	BoNT A protease	GDH-TPI counter	Mtb FBA inh	BoNT-F LC inh	Anthrax LF prot
O=C(NC1CCN(Cc2ccccc2)CC1)c1ccccc1	4079	0	1	2	-8	10
CS(=O)(=O)N(CC(=O)NCCc1ccccc1)C1CCCCC1	18975*	5	-4	4	7	0
CCCN(CCC)CCNS(=O)(=O)c1ccc2c(c1)oc(=O)n2C	22046*	?	4	-2	-1	-2
Cc1cc(OC(C)C(=O)NCCc2c[nH]c3ccccc23)c2c(C)cc(=O)oc2c1 (configuration not stated)	5515	-1	5	3	-10	-2
COc1ccc(CNC(=O)CSc2nnc(-c3ccc(NC(C)=O)cc3)n2C)cc1	17726*	5	-1	0	3	-7
O=C(NCc1ccccc1)C1CCCN(C(=O)c2ccc(F)cc2)C1 (configuration not stated)	6129	0	0	-1	-3	2
CC(=O)NCCn1c(SCC(=O)OCc2ccccc2)nc2ccccc2c1=O	6113	5	-5	1	18	15
Cc1noc(NS(=O)(=O)c2ccc(N/C=C/C(=O)c3cccnc3)cc2)c1C	7331	0	34*	0	-14	-1
COc1ccc(-c2ccnc3c(Br)c(C)nn23)cc1	3594	2	6	-2	0	4
CC1(C)OC(=O)C(=NNc2ccccc2C(=O)O)C(=O)O1	5310	-1	49*	-4	-6	3
COC(=O)c1ccccc1NC(=O)Cn1c(-c2nonc2N)nc2ccccc21	20173*	7	3	-3	7	-6
CSc1ccccc1NC(=O)c1ccccc1N(Cc1ccccc1)S(C)(=O)=O	19711*	9	-6	-5	11	-11
Cc1nc(C)c(C(=O)Nc2ccc(Oc3ccccc3)cc2)o1	19915*	4	-4	-3	3	1
O=C(/C=C/c1ccc(-c2ccccc2)o1)c1ccccc1	2583	63*	5	-3	14	31*
CCCCOc1ccccc1C(=O)N(Cc1ccco1)C1CCS(=O)(=O)C1 (configuration not stated)	5791	0	3	3	-2	-2
Cc1cc(OC(C)C(=O)NCC2CCC(C(=O)O)CC2)c2c3c(c(=O)oc2c1)CCC3 (configuration not stated)	5391	1	7	20	4	0
CCOC(=O)c1ccc(N2C(=O)CC(N3CCC(O)(c4ccc(Cl)cc4)CC3)C2=O)cc1 (configuration not stated)	3171	-1	39*	2	-6	3
Cc1ccc(N2CC(O)CSC2=Nc2ccccc2)cc1 (configuration not stated)	2812	0	4	1	-2	-5
COC(=O)c1ccc(NC2c3ncccc3C(=O)N2Cc2cccs2)cc1 (configuration not stated)	1971	0	5	2	-4	-2
Cc1ccc2[nH]c3c(c2c1)CC/C(=C/c1ccccc1)C3=O	8375	3	14	-1	12	-6
Cc1ccsc1/C=N/NC(=O)c1nnn(-c2nonc2N)c1C(C)C	5480	-1	34*	2	-2	0
Cc1ccccc1NC(=O)c1ccc2c(c1)C(=O)N(CCC(C)C)C2=O	4342	0	-1	-1	-8	1
CC(C)CNC(=O)C1(C)CCN1C(=O)c1ccc(C(C)(C)C)cc1 (configuration not stated)	3922	0	10	1	-1	2
C/C(=N\NC(=O)c1ccccc1)c1cc2cc([N+](=O)[O-])ccc2oc1=O	2035	-1	17	-8	-16	-2
CCn1cc(Br)c(C(=O)NC(=S)Nc2ccc(C(=O)OC)cc2)n1	2600	-1	-1	-1	-11	-1
COc1ccc(S(=O)(=O)NCc2ccco2)cc1-c1nnc2c3ccccc3c(C)nn12	20211*	7	7	7	6	-5
COc1ccccc1N(CC(=O)NCCSc1ccc(Cl)cc1)S(C)(=O)=O	4653	0	6	-3	-3	-5

Source: PubChem BioAssay
